Vc quorum ag = inducers of Vibrio cholerae quorum light production without autoinducers | activation, % at 18.7 µM | V. cholerae BH1578 lux reporter, luminescence, 6 h | actives 0.16% (n = 350,000); in the data active = activation mostly above about 9.7%, no sharp cut-off
PrPC TRFRET = reduces human prion protein on the cell surface; P04156; actives 0.43% (n = 370,000); cell surface PrPC, TR-FRET read-out; inhibition, % at 13.8 µM; in the data active = inhibition above about 24%
VHR inh abs = blocks human VHR1 dual specificity phosphatase; P51452; recombinant VHR phosphatase, pNPP absorbance; inhibition, % at 13.3 µM; actives 0.52% (n = 290,000); in the data active = inhibition above about 50%
Target sequence (P51452 whole entry, looked up): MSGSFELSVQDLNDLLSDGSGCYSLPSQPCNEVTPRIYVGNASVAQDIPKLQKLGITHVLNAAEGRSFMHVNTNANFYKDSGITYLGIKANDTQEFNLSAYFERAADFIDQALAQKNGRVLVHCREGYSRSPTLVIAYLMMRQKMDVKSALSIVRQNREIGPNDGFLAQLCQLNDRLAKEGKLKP
PriA SSB inh = K. pneumoniae PriA-SSBct interaction inhibition; inhibition, % at 33 µM; AID 1272365; AlphaScreen SSBct-PriA binding, biotinylated peptide; actives 0.6% (n = 430,000); in the data active = inhibition mostly above about 37%, no sharp cut-off; inactive = mostly below about 20%
CCHF vOTU inh-1 = CCHFV vOTU protease inhibition. Pep-AMC fluorescence. inhibition, % at 11.5 µM. actives 0.55% (n = 370,000). AID 651958
TcdB inh = inhibitors of Clostridioides difficile toxin B glycohydrolase; P18177; TcdB glycohydrolase enzymatic assay, plate reader; inhibition, % at 9.99 µM; actives 0.24% (n = 350,000); in the data active = inhibition above about 10%
CCHF vOTU inh-2 = CCHFV vOTU protease inhibition, confirmation | shares compounds with CCHF vOTU inh-1 | Recombinant CCHFV vOTU, Pep-AMC fluorescence | inhibition, % at 11.5 µM | actives 17% (n = 1,900)
Hits are given with their value; i = inactive; nt = no result shown. Hits are enriched below; roughly 1.5% of the tested compounds scored in any of these assays. Cut-off read from the data, not from the text of the source, unless noted: active = inhibition above about 30%; inactive = the rest.

SMILES	Vc quorum ag	PrPC TRFRET	VHR inh abs	PriA SSB inh	CCHF vOTU inh-1	TcdB inh	CCHF vOTU inh-2
CC(=O)N1CCc2cc(S(=O)(=O)NC(C(=O)Nc3ccc4c(c3)OCCO4)C(C)C)ccc21 (centres undefined)	i	i	i	i	29.8	nt	i
O=[N+]([O-])c1ccc(O)c2ncccc12	i	i	i	133	47	i	i
Cc1cc(C)cc(NC(=O)CN2CCC(C(=O)NCc3ccccn3)CC2)c1	nt	nt	nt	i	nt	nt	nt
CCCCOCC1CN(CCCC)S(=O)(=O)c2c(cccc2N(C)S(=O)(=O)c2ccc(C)cc2)O1 (centres undefined)	nt	i	nt	nt	32	i	i
O=c1[nH]c2c(s1)C(c1ccc(Cl)cc1)C1C3CCC(C3)C1S2 (centres undefined)	nt	nt	nt	i	nt	nt	nt
COc1cc2c(C#N)c(N3CCCC3)nc(N)c2c(N)n1	i	i	i	i	i	i	nt
COc1cc2sc3cc(NCCCN4CCOCC4)ccc3c(=O)c2cc1OC	i	i	nt	i	i	i	nt
CCCc1ccc(C(=O)NNC(=O)c2ccc(Cl)cc2)cc1	i	i	i	i	i	nt	nt
Cc1cc(OCCCC(=O)Nc2cccc(Br)c2)ccc1Cl	nt	nt	nt	i	nt	nt	nt
CSc1ccc(-c2nc(CN3CCCCC3c3cccnc3)c(C)o2)cc1 (centres undefined)	i	i	i	i	32	i	i
COc1cccc(CNC(=O)c2nnn(Cc3cc(C)ccc3C)c2N)c1	nt	nt	nt	i	nt	nt	nt
Cc1ccc(N2C[C@@H](C(=O)NCC3CCN(C(=O)c4ccncc4)CC3)CC2=O)cc1C	nt	nt	nt	i	nt	nt	nt
COc1ccc(-n2c(C)cc(/C=N/Nc3nnc(C)n3N)c2C)cc1	i	i	i	nt	91	nt	i
COc1ccccc1CNC(=O)c1nnc2n(c1=O)CCN2c1ccc(F)cc1	nt	nt	nt	i	nt	nt	nt
CCCCOCCCNC(=O)C[C@H]1C[C@@]2(C(=O)OC)C(=C[C@H](C(C)(C)C)O[C@@H]2C)N(Cc2cccc3ccccc23)C1=O	nt	i	nt	nt	35	nt	i
CCCN(CC(=O)Nc1cccc(Br)c1)CC(=O)Nc1ccc(F)c(F)c1F	i	i	i	i	37	nt	i
O=C(NCCCn1ccc2cccnc21)NC(c1ccccc1)c1ccccc1	nt	nt	nt	i	nt	nt	nt
O=C(Nc1cnn(CC2COc3ccccc3O2)c1)c1ccc2ncsc2c1 (centres undefined)	nt	nt	nt	i	nt	nt	nt
O=C(O)c1cccc(Nc2ccncc2[N+](=O)[O-])c1	i	i	nt	i	30	i	i
O=C(NCCCn1ccc2cccnc21)c1ccc(Br)o1	nt	nt	nt	i	nt	nt	nt
Cc1nnc(N/N=C/c2cccc(OCc3ccc(Cl)c(Cl)c3)c2)n1N	i	i	i	nt	103	nt	i
Cc1ccccc1-c1nc(CS(=O)(=O)CC(=O)NCCc2ccccc2)c(C)o1	i	i	i	i	39	i	i
CC1=C(C(=O)N2CCOCC2)CC(CC(=O)NCCCCc2ccccc2)C(=O)N1Cc1ccc(C(C)(C)C)cc1 (centres undefined)	i	i	nt	nt	32.1	i	i
O=C(NCCCN1CCCC1=O)C(=O)NCc1ccc(F)cc1	nt	nt	nt	i	nt	nt	nt
S=C(Nc1ccc2nc(-c3ccccn3)c(-c3ccccn3)nc2c1)N1CCOCC1	i	i	i	i	36.3	i	i
SMILES	Vc quorum ag	PrPC TRFRET	VHR inh abs	PriA SSB inh	CCHF vOTU inh-1	TcdB inh	CCHF vOTU inh-2
NS(=O)(=O)c1ccc(NC(=O)COC(=O)c2ccc([N+](=O)[O-])s2)cc1	i	i	i	i	73.8	i	62.7
c1ccc(Cn2cc(CCOCc3ccccn3)c3ccccc32)cc1	nt	i	nt	nt	32.0	i	i
CCn1c(SCC(=O)Nc2ccc(OC)cc2)nc2nc3c(cc2c1=O)CCCC3	i	i	i	i	i	i	nt
CC(=O)c1cccc(NC(=O)c2ccc(=O)n(Cc3ccccc3F)c2)c1	nt	nt	nt	i	nt	nt	nt
O=C1CCc2cc(NC(=O)OCc3ccccc3)ccc2N1	nt	nt	nt	i	nt	nt	nt
O=C(Nc1ccc2c(c1)OCO2)c1ccc2sc([C@@H]3O[C@H](CO)[C@H](O)[C@H](O)[C@H]3O)nc2c1	i	i	nt	nt	i	i	nt
CCCCC1C2=C(CC(C)(C)CC2=O)OC2=C1C(=O)CC(C)(C)C2	i	i	i	i	29.5	nt	i
Cc1csc(NC(=O)C2CCCCN2S(=O)(=O)c2ccccc2)n1 (centres undefined)	i	i	i	i	i	i	nt
CC(=O)N1CCN(c2ccc(N)cc2)CC1	i	i	nt	i	38.2	i	i
CCC(=O)N(C1=C(NC(C)C)C(=O)c2ccccc2C1=O)C(C)C	i	i	i	i	47	i	31
CCc1ccc[n+](-c2[nH]c(=O)sc2C=NN=C([O-])CCn2c3ccccc3c3ccccc32)c1	nt	nt	nt	i	nt	nt	nt
COc1cc(C(=O)Nc2nc(CN3CCc4ccccc4C3)cs2)cc(OC)c1OC	nt	nt	nt	i	nt	nt	nt
Cc1cn2c3c(=O)n(Cc4cccc(Cl)c4)c(=O)n(C)c3nc2n1-c1ccc(S(N)(=O)=O)cc1	nt	nt	nt	i	nt	nt	nt
O=C(COc1ccc(Cl)cc1Cl)NCCn1ncc2c(=O)n(Cc3cccc(Cl)c3)cnc21	nt	nt	nt	i	nt	nt	nt
COc1ccc(-c2cc(=O)n(CC(=O)Nc3cccnc3)cn2)cc1	nt	nt	nt	i	nt	nt	nt
CCc1nn(CCCC(=O)NCc2ccccc2Br)c(=O)c2cc3occc3n12	i	i	i	i	47	i	i
CC(=O)[C@@H]1[C@@H]2C(=O)N(Cc3ccccc3)C(=O)[C@@H]2C2c3ccccc3C=CN21 (some centres undefined)	i	i	i	i	64	i	33
COc1ccc(Cl)cc1NC(=O)N1CCC(c2cccs2)CC1	nt	nt	nt	i	nt	nt	nt
COc1ccc(NC(=O)CCCC(=O)O)c(OC)c1	nt	nt	nt	i	nt	nt	nt
CCOC(=O)N(CC)c1ccc(C(O)(C(=O)OCC)C(F)(F)F)cc1 (centres undefined)	i	i	i	i	31	nt	i
Cc1cc(NC2=CC(=O)C(=O)c3ccccc32)no1	i	i	nt	i	80.9	i	95.7
O=C1c2ccccc2C(=O)c2[nH]c(=O)[nH]c21	i	i	i	i	79.3	i	75.1
O=C1C=C(N2CCCCC2)c2ccccc2C1=O	i	i	nt	i	82	i	81
CN(C(=S)Nc1cccnc1)c1ccc(O)cc1	i	i	i	i	49	i	i
O=c1c(=Nc2ccccc2O)c(=O)c2ccccc12	i	i	i	i	49	i	i
O=C(O)CC/C(=C\c1ccc(N2CCCC2)c([N+](=O)[O-])c1)c1nc2ccccc2s1	i	i	i	i	33	i	i
Cc1cc(C)c(NC(=O)COc2cc(C)nc(N3CCc4ccccc4C3)n2)c(C)c1	nt	nt	nt	i	nt	nt	nt
CCOc1cc(/C=N/NC(=S)Nc2ccccc2C(F)(F)F)ccc1OCC(=O)N1CCOCC1	i	i	i	nt	30	nt	i
Cc1[nH]n(-c2ccccc2)c(=O)c1C(c1ccc(C(=O)O)cc1)c1c(C)[nH]n(-c2ccccc2)c1=O	i	i	i	i	71	i	i

Source: PubChem BioAssay (several laboratories)
